Molecules are shown by their SMILES. The whole screen tested about 320,000 compounds, of which about 3,100 (0.97%) were called active. This is one part of a sample in which actives are shown more often than they occur. Unmarked numbers belong to inactive results.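 Rule for the calls: active = mean replicate inhibition of at least 70% and a set share of replicates each scoring 70 or more; inconclusive = meets just one of the two criteria; inactive = fails both criteria.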

The target in the test is Scavenger receptor class B member 1 (Mus musculus) (UniProt Q61009). Description: mouse SR-BI DiI-HDL uptake blockers – ldlA[mSR-BI] cells, fluorescence, single point, primary screen (AID 488896).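 Note: 0% = median of neutral control wells and 100% = median of positive control wells.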 The settings on record: ldlA[mSR-BI] CHO cells, 3 h, at 12.5 µM, stronger effect = higher value.
Scavenger receptor class B member 1 (Mus musculus), sequence (Q61009 whole entry, looked up): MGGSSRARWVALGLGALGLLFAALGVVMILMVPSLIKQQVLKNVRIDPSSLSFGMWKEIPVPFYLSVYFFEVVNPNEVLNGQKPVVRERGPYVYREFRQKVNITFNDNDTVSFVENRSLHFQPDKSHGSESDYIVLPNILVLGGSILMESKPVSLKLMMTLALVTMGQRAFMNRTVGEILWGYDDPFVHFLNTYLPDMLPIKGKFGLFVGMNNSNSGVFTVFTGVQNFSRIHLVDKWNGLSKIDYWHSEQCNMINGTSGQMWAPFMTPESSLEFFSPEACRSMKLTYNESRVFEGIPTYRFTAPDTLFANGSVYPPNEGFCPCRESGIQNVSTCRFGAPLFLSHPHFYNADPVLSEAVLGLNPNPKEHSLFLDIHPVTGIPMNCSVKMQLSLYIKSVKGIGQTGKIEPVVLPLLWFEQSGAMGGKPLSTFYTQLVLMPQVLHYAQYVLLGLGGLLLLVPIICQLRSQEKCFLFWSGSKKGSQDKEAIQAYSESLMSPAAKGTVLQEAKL
One may read the inhibition as the change of the read-out against control, counted positive when it falls. Take `CCN1C[C@@H]2[C@@H]3C(=O)N(C)C(=O)[C@@H]3[C@](C)(C1=O)N2C(=O)c1ccccc1`: the inhibition was 27.8%.
Then `COc1cccc(C(=O)Nc2ccc(N3CCN(C(=O)c4ccco4)CC3)cc2)c1`, with 36.3%; and `COC1=NC2=NCCN2C(OC)=N1`, with -7.98%.
With `CC(C)(C)OC(=O)N(Cc1ccccc1)Cc1ccc(OCc2cccc(NC(=O)c3ccccc3)c2)cc1`, the inhibition was 30.4%.
Then `COc1cccc(N(CC(=O)NC2CCCC2)C(=O)CCCC(=O)Nc2ccccn2)c1`, with 21.1%; and `CCNCCC(=O)N1c2ccccc2Sc2ccc(NC(=O)OCC)cc21`, with -8.72%.
Then `COc1cccc(NC(=O)CN2CCN(CC(=O)Nc3ccccc3Cl)CC2)c1`, with 19.8%.
As to `COc1ccc(Br)cc1C(=O)NC(=S)Nc1cc(-c2nc3ccccc3[nH]2)ccc1C`, the inhibition is 60.8%.
Then `COc1cccc(CC(=NO)c2cccc(OC)c2)c1`, with 2.96%; and `CC(=O)c1ccc(NC(=O)Nc2ccc([N+](=O)[O-])cc2C)cc1`, with 26.8%; and `O=C(NNC(=O)c1cc(S(=O)(=O)N2CCCCC2)ccc1Cl)c1ccccc1O`, with 108% (active).
Then `CCOc1ccc(-n2c(SCC(=O)Nc3cc(C(=O)O)ccc3Cl)nc3ccccc3c2=O)cc1`, with -14%.
Consider `N#CC1=C(N)Oc2cc(N)ccc2C1c1ccccc1` (stereo not drawn), for which the inhibition is -23.9%.
Consider `O=C(O)c1ccc(S(=O)(=O)c2ccccc2)s1`, for which the inhibition is -1.03%.
On to `CCOC(=O)N1CCN(CC(=O)Nc2ccc(F)cc2)CC1`, for which the inhibition was -2.83%.
Then `O=C(Nc1c(Br)cc2c(c1Br)Cc1ccccc1-2)C(F)(F)F`, with 23.8%; and `COc1ccc(/C=C/C2=CC(C)(C)NC(=S)N2)c(OC)c1`, with 78.2% (active); and `Cc1ccc(C)c(N2CCN(C(=O)Cn3ncn4cccc4c3=O)CC2)c1`, with 10.1%.
Take `C/C(=N\NC(=O)c1ccc2ccccc2c1)c1cccnc1`: the inhibition was -22.1%.
Then `Cc1ccccc1OCC(=O)Nc1ccc(N2CCN(C(=O)C(C)C)CC2)c(Cl)c1`, with 72% (active).
With `COc1ccc(-c2cc(C(=O)Nc3ccccc3O)c3ccccc3n2)cc1`, the inhibition was 41.1%.
As for `COC(=O)C(C)Sc1ccc2nnc(-c3cccc(F)c3)n2n1` (stereo not drawn), the inhibition is -12.2%.
Then `O=c1[nH]c2c(c(=O)n1-c1ccccc1)CCO2`, with 2.86%.
Take `COc1ccc2nc(N3C(=O)C(O)=C(C(=O)c4ccco4)C3c3ccco3)sc2c1` (stereo not drawn): the inhibition is -2.11%.
Then `Brc1ccc(-c2csc(N/N=C/c3ccc4c(c3)OCO4)n2)cc1`, with 79.4% (active); and `COc1ccccc1/C=N/Nc1nc(C)c(C(C)=O)s1`, with 24.4%; and `COc1cc(CN2CCC(C(N)=O)CC2)ccc1OCc1ccccc1`, with -14.9%.
On to `O=C1OCC2=C1C(c1ccc(Cl)cc1)c1cc3c(cc1O2)OCO3` (stereo not drawn), for which the inhibition is 14%.
On to `CCN(CC(=O)Nc1c(F)cccc1F)C(=O)Cc1cccs1`, for which the inhibition was 9.34%.
Then `Cn1nc(-c2ccc(Cl)cc2)c2cc(C(=O)NCc3ccco3)sc21`, with 90.1% (active).
Turning to `COc1ccc(OC)c(NC(=O)c2cccc(S(=O)(=O)N3CCN(C(C)=O)CC3)c2)c1`, the inhibition is 10.1%.
For the molecule `CC(=O)c1ccc(N=C2SCCCN2C(=O)C2CCCCC2)cc1`, the inhibition is 78.7% (active).
For the molecule `COc1ccc(C(CNC(=O)c2cccc(NS(=O)(=O)c3ccc(C)c(F)c3)c2)N2CCCC2)cc1` (stereo not drawn), the inhibition was -24.5%.
Then `CCOC(=O)/C(C#N)=C/c1ccc(OCC(=O)Nc2ccccc2)c(OC)c1`, with -11.4%.
Then `C=CCCC(=O)N1C[C@H]2CON(C)[C@H]2C[C@H]1c1cccc(Nc2ccccc2)c1`, with 2.33%; and `N#Cc1c(NC(=O)c2ccc(N3CCOCC3)c([N+](=O)[O-])c2)sc2c1CCCC2`, with 83.7% (active); and `CCOc1cc(N2CCOCC2)c(OCC)cc1NC(=O)c1ccc(C)s1`, with 37%.
For `O=C(O)c1ccccc1-c1ccccc1C(=O)Nc1nccs1`, the inhibition is -17.5%.
As for `CCCCC(=O)Nc1ccc(C(=O)Nc2cc(C(F)(F)F)ccc2Cl)cc1`, the inhibition is 67.9%.
As to `OCCN1CCN(c2nnc(-c3ccccc3)c3ccccc23)CC1`, the inhibition was 3.57%.
Then `O=C(Nc1ccc(C(F)(F)F)cc1)c1cccc(-n2cnnn2)c1`, with 9.16%; and `O=[N+]([O-])c1cccc(C=NN=Cc2ccccc2O)c1`, with 45.3%; and `C/C(=N\NC(=O)c1ccoc1C)c1ccccc1O`, with 95.2% (active).
Then `Cc1cc2c(cc1C)NC1(C[C@H]3CCC(=O)N4CC[C@@H](C1)[C@@H]34)C(=NC(C)(C)CC(C)(C)C)N2` (stereo partly drawn), with -27.8%; and `CC(C)OCCCNC(=O)c1ccc(C2SCC(=O)N2Cc2ccco2)cc1` (stereo not drawn), with 75.6% (active).
Regarding `CCCCN(C(=O)CSCc1ccc(C)cc1)c1c(N)n(Cc2ccccc2)c(=O)[nH]c1=O`, the inhibition was 7.84%.
On to `NC1=NOC(=O)C1C1CCCCC1` (stereo not drawn), for which the inhibition was -14.7%.
Then `C=CCNC(=O)c1sc(SC)cc1-c1ccc(Cl)cc1`, with 73.9% (active); and `CCCc1cc(=O)[nH]c(SCC(=O)c2cc(C)n(CCC)c2C)n1`, with 10.7%; and `C#CCOCCOCCOCCNc1nc(N2CCN(C(=O)Cn3cc(CCO)nn3)CC2)nc(N2CCN(C(=O)Cn3cc(CCCN=C(N)N)nn3)CC2)n1`, with -17.5%.
As for `COc1ccc(CC(=O)NC(C)c2ccc(Cl)c(Cl)c2)cc1S(=O)(=O)N1CCOCC1` (stereo not drawn), the inhibition was 4.63%.
In the case of `COc1cc(O)c2c(=O)c3c(O)c(O)ccc3oc2c1OC`, the inhibition was 10.1%.
On to `Cc1cn(C2CC(O)C(CO)O2)c(=O)n(CCCc2ccccc2)c1=O` (stereo not drawn), for which the inhibition is 2.76%.
`Cc1cccc(C=CC(=O)c2ccc(Cl)cc2)c1`: the inhibition was 0.714%.
Then `Nc1ccc2c(c1)C(O)c1ccc(Cl)cc1-2` (stereo not drawn), with -14.5%; and `CCOc1ccc(OCCSc2nc3ccccc3n2CC(=O)O)cc1`, with 71.7% (active).
Then `COc1cc(C(=O)NCC2(c3ccccc3)CCCC2)ccc1OC(C)C`, with 3.63%; and `COc1ccc2c(c1)c(=Cc1ccc(N(C)C)cc1)c1cc(-c3ccccc3)[n+](C)n12`, with -63.4%; and `CCN1/C(=C/C(=S)Nc2ccccc2)Sc2ccccc21`, with 80.2% (active).
Then `C=CCNC(=O)c1cc(-c2ccccc2O)on1`, with 44.1%.
Take `CC(C)CC(=O)N1CCN(Cc2ccccc2Br)CC1`: the inhibition is 82.7% (active).
Then `C=CCOC(=O)N1CCC2CC1c1cc(-c3ccc(OC)cc3)ccc12` (stereo not drawn), with -4.14%; and `O=C1OC(Oc2ccc(Br)cc2)(c2ccccc2)c2ccccc21` (stereo not drawn), with 0.981%.

For the origin of these results see PubChem BioAssay AID488896 (Broad Institute, 2010).
